# SNCA viab count – counter-screen for SNCA expression inhibitors: cell viability. HEK-293-SNCA-luc viability, GF-AFC fluorescence, 24 h. Potency, µM (highest dose often 57.1 µM), hits mostly cytotoxic. AID 1671193. actives 0.12% (n = 150,000); note: nearly all actives have a fitted effect of over 30% in size
#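 Cytotoxicity counterscreen: after 24 h compound treatment of genome-edited SNCA-luciferase HEK-293 cells, live-cell protease substrate GF-AFC read by fluorescence after 30 min; activity scaled between DMSO (0%) and medium-only (-100%), curves Hill-fitted.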
# KDM5B inhibitor – blocks human KDM5B histone demethylase activity; Q9UGL1; KDM5B demethylase, FDH-coupled NADH fluorescence (FDH is formaldehyde dehydrogenase); Potency, µM (series often up to 57.7 µM), usual class: inhibitors; actives 2.6% (n = 220,000); note: nearly all actives have a fitted effect of over 70% in size
#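 Here, H3K4me3 peptide (12.5 µM in substrate mix) is demethylated by KDM5BΔAP, 200 nM final, after 10 min compound exposure. Formaldehyde product is coupled through FDH (0.25 U/mL in mix) to NADH fluorescence; 30-min ΔRFU feeds dose-response curves.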
# IP6K1 inhibitor – IP6K1 kinase inhibition. activity change, % (series mostly up to about 58 µM). actives 0.81% (n = 140,000). Q92551. IP6K1 kinase, ADP-Glo luminescence, 2 h; active compounds read low. AID 1645851; in the data active = activity change below about -25%
# Target sequence (Q92551 whole entry, looked up): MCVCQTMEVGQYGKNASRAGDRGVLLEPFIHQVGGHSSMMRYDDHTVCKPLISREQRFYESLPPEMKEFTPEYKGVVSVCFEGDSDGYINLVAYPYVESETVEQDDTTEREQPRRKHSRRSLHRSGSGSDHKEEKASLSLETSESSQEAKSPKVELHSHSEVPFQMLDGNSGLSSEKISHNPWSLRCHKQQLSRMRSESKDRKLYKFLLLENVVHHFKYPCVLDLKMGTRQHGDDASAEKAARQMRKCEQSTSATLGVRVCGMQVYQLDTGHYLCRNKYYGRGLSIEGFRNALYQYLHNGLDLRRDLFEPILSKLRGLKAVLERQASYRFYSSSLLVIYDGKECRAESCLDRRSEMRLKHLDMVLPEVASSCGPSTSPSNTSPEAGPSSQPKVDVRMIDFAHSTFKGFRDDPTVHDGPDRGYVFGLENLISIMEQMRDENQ
#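 ADP-Glo luminescence measures ADP made by human IP6K1 during a 2 h RT reaction with ATP/IP6 (mix at 1.3 mM/130 uM); top library doses 57.5 and 19.1 uM final.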
# SNCA expr inhib – reduces expression of the alpha-synuclein gene. HEK-293 SNCA-luciferase knock-in, luminescence, 24 h. Potency, µM (highest dose often 57.2 µM), hits mostly inhibitors. actives 0.17% (n = 140,000); note: nearly all actives have a fitted effect of over 45% in size
# A number is an active result; – = inactive; ? = inconclusive; · = no result shown; [ ] = dose if it differs, or a comment. Compounds with a hit are over-represented: about 2.8% of the library has one in this group of screens. Unless noted, calls come from the whole dose curve; as a rule, active = well fitted curve in the direction sought with a large enough effect; inconclusive = small, poorly fitted or top-dose-only effect, or another doubt; inactive = no such curve, though single readings can be large; an effect the other way counts as inactive or inconclusive.
SMILES,SNCA viab count,KDM5B inhibitor,IP6K1 inhibitor,SNCA expr inhib
COc1cccc(-c2ncc(CNC(=O)C3NCCc4[nH]cnc43)s2)c1 (centres undefined),–,20µM,–,–
COc1ccc(-c2nnc3ccc(NC4CCCCC4)nn23)nc1,–,32µM,–,–
CCCNC(=O)CC1COc2ccc(C(=O)NCCOC)cc2N1C (centres undefined),–,28µM,–,–
CCn1c(CO)nnc1C1CC(NC(=O)c2sccc2N)C1 (centres undefined),–,11µM,–,–
Cc1ccccc1-c1[nH]nc2ncc(-c3cccc(F)c3)nc12,–,?,–,–
O=C(c1ccc2nc(-c3ccc(F)cc3)cn2c1)N1C[C@@H]2CCCN[C@@H]2C1,–,28µM,–,–
COc1ccc(-c2cc(C(=O)NCc3c(C)cc(C)[nH]c3=O)c3c(c2)N(C(C)C)CCO3)cc1,–,32µM,–,–
CN(C)C[C@@H]1CN(C)C[C@H]1NC(=O)CCCc1ccccc1,–,?,–,–
O=Cc1cccc(-c2ccc(C(=O)O)o2)c1,–,126µM,–,–
COc1cc(OC)cc(C(=O)N2CCCC3(C2)Nc2cccnc2NC3=NC2CCCC2)c1 (centres undefined),–,28µM,–,–
O=C(Nc1ccc(N2CCOCC2)cc1)C1(CCO)CCN(c2ncccn2)C1 (centres undefined),–,22µM,–,?
CN1Cc2nc(-c3ccc4c(c3)OCO4)ccc2OCC1=O,–,32µM,–,–
Cc1cc(NC(=O)COC(=O)C2(c3cccc(F)c3)CCCC2)no1,·,–,·,·
O=[N+]([O-])c1ccccc1/C=N/OCc1c(F)cccc1Cl,·,–,·,·
O=C(NC1CCOCC1)C1CCCCN1Cc1ccc(-c2cccs2)cc1 (centres undefined),–,·,–,–
Cc1cc2c(cc1C(=O)N[C@H](c1ccccn1)C1CC(O)C1)OCCO2 (some centres undefined),–,–,–,–
O=C(c1ccncc1)N1CCC(N2CC3CC(C2)[C@H]2CCCC(=O)N2C3)CC1 (some centres undefined),–,18µM,–,–
Cc1noc(C)c1-c1cc2cc(CN(C)C)oc2c(Nc2ccn(C)n2)n1,–,–,–,–
CCn1cnnc1CC1CCN(C(=O)c2cc(-c3ccc(C)c(C)c3)nc3ccccc23)CC1,–,28µM,–,–
COc1nccnc1NC1CCN(C(=O)c2ccccc2)CC1,–,31.6µM,–,–
O=C(CCc1c[nH]c2ccccc12)Nc1ccccc1OC(F)F,·,–,·,·
O=C(CCCc1c[nH]c2ccccc12)Nc1ccc(Br)cc1,·,–,·,·
Cc1ccc(C(=O)N2CCN(c3nnc4cccc(C)n34)CC2)cc1F,–,28µM,–,–
COc1cccc(-c2ccc(CN3CCCC(NC(=O)c4ccccn4)C3)cc2)c1 (centres undefined),–,·,–,–
Cc1ccc(C(=O)NCc2nnc3c(-c4nc(C(C)C)no4)cccn23)cc1C,–,28.2µM,–,–
SMILES,SNCA viab count,KDM5B inhibitor,IP6K1 inhibitor,SNCA expr inhib
COc1ccc(CN2CCNc3cnc(Oc4ccccc4)cc3C2)cc1O,–,?,–,–
O=C(CSc1ccccc1)N1CCCC2(C1)Nc1cccnc1NC2=NC1CCCC1 (centres undefined),–,28µM,–,–
COc1cc(OC)c(OC)cc1CNC(=O)c1cc(Cl)ccc1O,·,–,·,·
CSCC(=O)N[C@H]1CCN2C(=O)c3cc(-c4cccs4)ccc3NC(=O)[C@H]12,–,35.5µM,–,–
O=c1cc(N2CCOCC2)oc2c(NCC3CCOCC3)nccc12,?,32µM,–,?
CCc1n[nH]c(CC2CCN(C(=O)c3ccccc3)CC2)n1,–,22µM,–,?
COc1ccc2[nH]c3c(c2c1)CCNC31CCN(Cc2ccc(C)o2)CC1,–[12.5 µM],20µM,–,?
O=C(Nc1cccc(C(F)(F)F)c1)c1cc2nc(-c3ccco3)cc(C(F)(F)Cl)n2n1,–,?,–,?
C[S+](=O)([O-])c1ccc(-c2cc(C(=O)NCC(F)F)nn3cccc23)cc1,–,·,–,–
CCCNC(=O)c1c(C)oc2ccn(Cc3ccc(F)cc3)c(=O)c12,–,–,–,–
CC(C)c1noc(-c2cccn3c(CNC(=O)c4cc(F)ccc4F)nnc23)n1,–,25µM,–,–
O=C(NC1CCCCC1)c1nc2sccn2c1-c1ccccc1,–,·,–,–
Fc1ccccc1OCC1CCCN(c2nccc(-c3cccnc3)n2)C1 (centres undefined),–,28.2µM,–,–
COCCN1Cc2ccc(NCc3ccccc3)nc2C(C)(C(=O)Nc2ccccc2)C1 (centres undefined),?,?,–,?
COc1cccc(CN2CCC3(CC2)c2[nH]c4ccccc4c2CCN3C)c1,–[12.5 µM],?,–,–
Cc1cccc(N2CCN(C(=O)C3CCN(C(=O)C4CC4)CC3)CC2)n1,–,22µM,–,–
CCN(c1ccccc1)S(=O)(=O)c1ccc(NC(=O)c2nc(S(C)(=O)=O)ncc2Cl)cc1,10µM,?,-43.2,?
COCCNC(=O)c1ccc2c(c1)N(C)C(CC(=O)NC(C)C)CO2 (centres undefined),–,20µM,–,–
CC(C)(C)OCC(O)CN1CCC(=O)N(Cc2ccccc2)Cc2sccc21 (centres undefined),·,·,–,·
CN1CCCC2(C1)CN(C)c1ccc(C(=O)Nc3ccc(F)cc3)cc12 (centres undefined),–,35.5µM,–,–
CSCC[C@@H]1NC(=O)c2cc(NC(=O)c3ccc4ccn(C)c4c3)ccc2NC1=O,–,25.1µM,–,–
Cc1ccc(-n2c(C3CCN(C(=O)c4nn(C)c5ccccc45)CC3)n[nH]c2=O)cc1,–,–,–,–
CC(C)=CCN1CCN(Cc2ccccn2)CC1,·,–,·,·
CCC(=O)N1Cc2ccccc2CC2(CCCCN2CC)C1 (centres undefined),–,100µM,–,–
CC(CC(=O)Nc1cccc(O)c1)(C(=O)O)c1ccccc1 (centres undefined),·,–,·,·
O=C(CNC(=O)c1cccc(-c2ccc(C(F)(F)F)cc2)c1)NCc1ccccc1F,–[12.5 µM],·,–,–
O=C(NCCc1ccccc1)C1CCCN(Cc2cccc(-c3ccsc3)c2)C1 (centres undefined),·,·,–,·
Cc1ccsc1C(=O)NCc1nnc2ccc(-c3ccc(Cl)cc3)nn12,–,32µM,–,–
COCCNc1ncc(-c2cccc(NC(C)=O)c2)c2c1OCC2,–,40µM,–,–
COc1cccc(C(=O)NCCn2ccn3nc(-c4ccc(F)cc4)cc3c2=O)c1OC,?,–,–,–

# Screening results (PubChem BioAssay)
